# “And” between values parts separate entries of the source, which are not always exact repeats. Equal values may be shown once. Records with an inconclusive call do not appear. A call without a number means that no potency is given here. Unmarked numbers belong to inactive results. The source made the active and inactive calls. Unless noted, calls follow the shape of the dose curve; as a rule, active = well fitted curve in the direction sought with a large enough effect; inconclusive = small, poorly fitted or top-dose-only effect, or another doubt; inactive = no such curve, though single readings can be large; an effect the other way counts as inactive or inconclusive.
# Legend:
# [1] = biological target: Cellular tumor antigen p53 (Homo sapiens) (UniProt P04637); test: Primary qHTS for small molecule compounds that upregulate eGFP-tagged delta133p53alpha (in N-terminal) cells. (AID 2060322); conditions: NCI-H358 eGFP-delta133p53alpha fluorescence, 24 h; activation: hits give high values; also: nearly all actives have a fitted effect of over 75% in size; also: potency is read from the fitted curve at half-maximal effect; as to activation: series mostly up to about 56 µM
# Cellular tumor antigen p53 (Homo sapiens), sequence (P04637 whole entry, looked up): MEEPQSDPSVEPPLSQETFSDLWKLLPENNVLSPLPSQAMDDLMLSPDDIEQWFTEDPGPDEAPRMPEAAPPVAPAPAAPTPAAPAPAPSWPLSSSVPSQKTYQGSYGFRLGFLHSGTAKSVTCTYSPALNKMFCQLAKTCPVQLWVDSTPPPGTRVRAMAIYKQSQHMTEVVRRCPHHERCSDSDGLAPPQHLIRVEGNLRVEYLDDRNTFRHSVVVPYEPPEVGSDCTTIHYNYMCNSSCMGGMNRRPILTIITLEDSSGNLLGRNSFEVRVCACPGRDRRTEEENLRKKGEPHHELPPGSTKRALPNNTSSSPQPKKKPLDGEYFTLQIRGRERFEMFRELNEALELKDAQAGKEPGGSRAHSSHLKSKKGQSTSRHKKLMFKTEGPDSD
# How it was run: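 NCI-H358 cells pre-induced 24 h with 10 ng/ml doxycycline to express N-terminal eGFP-delta133p53alpha, then dosed 24 h at 37C without doxycycline; fixed, Hoechst-stained, GFP intensity by laser scanning cytometry, normalized to DMSO (0%) and 57.5 uM 5-azacytidine (100%).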
# [2] = biological target: Cellular tumor antigen p53 (Homo sapiens) (UniProt P04637); test: Primary qHTS for small molecule compounds that upregulate eGFP-tagged delta133p53alpha (in C-terminal) cells. (AID 2060324)
# How it was run: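 NCI-H358 cells with doxycycline-inducible D133p53a-eGFP (C-terminal tag), pre-induced 24 h with 100 ng/ml doxycycline, plated 800/well in doxycycline-free medium and treated 24 h at 37 °C with compound titrations. Cells were then fixed and Hoechst-stained, and GFP intensity was read by laser scanning cytometry.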
# [3] = biological target: Aldehyde dehydrogenase, mitochondrial (Homo sapiens) (UniProt P05091); test: qHTS for Inhibitors of the Aldehyde Dehydrogenase Family (ALDH2) Validation screens (AID 2061302; active = well fitted inhibition curve with a large enough effect; title and protocol of this record describe different tests; also: potency is read from the fitted curve at half-maximal effect)
# [4] = qHTS for Inhibitors of the Aldehyde Dehydrogenase Family (ALDH1A2, ALDH1A3, ALDH2, ALDH3A1) (AID 2061307); also: nearly all actives have a fitted effect of over 50% in size; as to potency: test system not described further here; potency is read from the fitted curve at half-maximal effect
# [5] = biological target: Retinaldehyde dehydrogenase 3 (Homo sapiens) (UniProt P47895); test: qHTS for Inhibitors of the Aldehyde Dehydrogenase Family (ALDH1A3) Confirmatory screens (AID 2061311); also: nearly all actives have a fitted effect of over 60% in size; also: potency is read from the fitted curve at half-maximal effect
# [6] = biological target: Retinal dehydrogenase 2 (Homo sapiens) (UniProt O94788); test: qHTS for Inhibitors of the Aldehyde Dehydrogenase Family (ALDH1A2) Confirmation screens (AID 2061314); also: nearly all actives have a fitted effect of over 65% in size; also: potency is read from the fitted curve at half-maximal effect
# [7] = biological target: Aldehyde dehydrogenase, mitochondrial (Homo sapiens) (UniProt P05091); test: qHTS for Inhibitors of the Aldehyde Dehydrogenase Family (ALDH2) Primary screen (AID 2061308); also: nearly all actives have a fitted effect of over 55% in size
# [8] = biological target: Retinaldehyde dehydrogenase 3 (Homo sapiens) (UniProt P47895); test: qHTS for Inhibitors of the Aldehyde Dehydrogenase Family (ALDH1A3) Validation screen (AID 2061312); also: nearly all actives have a fitted effect of over 45% in size
# [9] = biological target: Retinaldehyde dehydrogenase 3 (Homo sapiens) (UniProt P47895); test: qHTS for Inhibitors of the Aldehyde Dehydrogenase Family (ALDH1A3) Primary screen (AID 2061315)
# [10] = biological target: Aldehyde dehydrogenase, mitochondrial (Homo sapiens) (UniProt P05091); test: qHTS for Inhibitors of the Aldehyde Dehydrogenase Family (ALDH2) Confirmatory screens (AID 2061303; active = well fitted inhibition curve with a large enough effect; title and protocol of this record describe different tests; also: nearly all actives have a fitted effect of over 45% in size)
# [11] = biological target: Aldehyde dehydrogenase 1A1 (Homo sapiens) (UniProt P00352); test: qHTS for Inhibitors of the Aldehyde Dehydrogenase Family (ALDH1A1) Confirmatory screens (AID 2061316); also: nearly all actives have a fitted effect of over 65% in size; also: potency is read from the fitted curve at half-maximal effect
# [12] = BET inhibitor-based combinations targeting novel dependencies in MECOM-rearranged (r) AML: SET-2 cell line (AID 2202231); conditions: SET-2 AML cells viability, CellTiter-Glo luminescence, 48 h; viability: hits give low values, concentration not given here; also: nearly all actives have a fitted effect of over 35% in size; also: potency is read from the fitted curve at half-maximal effect
# How it was run: (§1)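 Luminescent ATP readout (CellTiter-Glo) after 48 hr drug exposure gives viability. Curves span 11 concentrations and are normalized to DMSO and empty wells. Activity is reported as area under the curve and its Z-transform within each cell line.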
# [13] = BET inhibitor-based combinations targeting novel dependencies in MECOM-rearranged (r) AML: OCI-AML3 cell line (AID 2202232); conditions: Potency: OCI-AML3 viability; also: nearly all actives have a fitted effect of over 35% in size; also: potency is read from the fitted curve at half-maximal effect
# How it was run: as §1
# [14] = BET inhibitor-based combinations targeting novel dependencies in MECOM-rearranged (r) AML: MV-4-11 cell line (AID 2202233); also: nearly all actives have a fitted effect of over 45% in size; also: potency is read from the fitted curve at half-maximal effect
# How it was run: (§2)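 Luminescent ATP readout (CellTiter-Glo, 15 min at room temperature) after 48 hr drug exposure gave viability. Dose-response curves, normalized to DMSO and empty-well controls, were summarized as area under the curve and its mean-centred Z-score.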
# [15] = BET inhibitor-based combinations targeting novel dependencies in MECOM-rearranged (r) AML: UCSD-AML1 cell line (AID 2202235); also: nearly all actives have a fitted effect of over 40% in size; also: potency is read from the fitted curve at half-maximal effect
# How it was run: as §2
# [16] = BET inhibitor-based combinations targeting novel dependencies in MECOM-rearranged (r) AML: AML-191 cell line (AID 2202236; also: nearly all actives have a fitted effect of over 35% in size; also: potency is read from the fitted curve at half-maximal effect)
# How it was run: as §1
# [17] = BET inhibitor-based combinations targeting novel dependencies in MECOM-rearranged (r) AML: AML-194 cell line (AID 2202237; also: nearly all actives have a fitted effect of over 40% in size; also: potency is read from the fitted curve at half-maximal effect)
# How it was run: as §1
# [18] = BET inhibitor-based combinations targeting novel dependencies in MECOM-rearranged (r) AML: HNT-34 cell line (AID 2202234); also: nearly all actives have a fitted effect of over 35% in size
# How it was run: as §2
smiles,measurement,setting,value
NC(=O)c1cc[n+](CC2=C(C(=O)O)N3C(=O)[C@@H](NC(=O)[C@@H](c4ccccc4)S(=O)(=O)[O-])[C@H]3SC2)cc1,activation,[1],-28.8%
same,Potency,[2],inactive
same,Potency,[3],inactive
same,Potency,[4],inactive
same,Potency,[5],inactive
same,Potency,[6],inactive
CC(=O)CCCCn1c(=O)c2c(ncn2C)n(C)c1=O,activation,[1],-15.1% and -0.333% and -11.4%
same,Potency,[2],inactive
same,Potency,[3],inactive
same,Potency,[7],inactive
same,Potency,[8],inactive
same,Potency,[9],inactive
NC(=S)c1ccc[n+]([C@@H]2O[C@@H](COP(=O)([O-])OP(=O)(O)OC[C@H]3O[C@@H](n4cnc5c(N)ncnc54)[C@H](OP(=O)(O)O)[C@@H]3O)C(O)C2O)c1 (stereo partly drawn),activation,[1],-2.21%
same,Potency,[2],inactive
same,Potency,[3],inactive
same,Potency,[10],inactive
same,Potency,[4],20.1 µM (active)
same,Potency,[11],25.2 µM (active)
O=c1ccc2c(OCCCCc3ccccc3)c3ccoc3cc2o1,activation,[1],-37.4%
same,Potency,[2],inactive
same,Potency,[3],inactive
same,Potency,[4],1.12 µM (active)
same,Potency,[5],12.6 µM (active)
O=C(O)c1cc(=O)c2c(Cl)cc(Cl)cc2[nH]1,activation,[1],-19.2%
same,Potency,[2],inactive
same,Potency,[3],inactive
same,Potency,[4],inactive
same,Potency,[11],inactive
CN1CCC[C@@H]1Cc1c[nH]c2ccc(CCS(=O)(=O)c3ccccc3)cc12,activation,[1],8.47% and -10.4% and 2.33%
same,Potency,[2],inactive
same,Potency,[3],inactive
same,Potency,[7],inactive
same,Potency,[8],inactive
CC(C)NCC(O)COc1cccc2[nH]ccc12 (stereo not drawn),activation,[1],-9.6% and -5.67% and -6.98%
same,Potency,[2],inactive
same,Potency,[3],inactive
same,Potency,[7],inactive
same,Potency,[8],inactive
same,Potency,[9],inactive
Cc1cc(Cn2cnc3c2C[C@@H](C(=O)O)N(C(=O)C(c2ccccc2)c2ccccc2)C3)ccc1N,activation,[1],-13.9%
same,Potency,[2],inactive
same,Potency,[3],inactive
same,Potency,[10],inactive
same,Potency,[6],inactive
O=C(O)/C(=C/c1c(C(=O)O)[nH]c2cc(Cl)cc(Cl)c12)c1ccccc1,activation,[1],12.5%
same,Potency,[2],inactive
same,Potency,[3],inactive
same,Potency,[4],11.3 µM (active)
same,Potency,[5],inactive
same,Potency,[8],inactive
NS(=O)(=O)c1ccc(-n2nc(C(F)(F)F)cc2-c2ccc(Cl)cc2)cc1,activation,[1],-38.9% and -11.9%
same,Potency,[2],inactive
same,Potency,[3],inactive
same,Potency,[7],inactive
same,Potency,[8],inactive
same,Potency,[9],inactive
CN1CCC2(CCN3CCc4c(oc5ccccc45)C3C2)N(C)C1=O (stereo not drawn),activation,[1],-14.7%
same,Potency,[2],inactive
same,Potency,[3],inactive
same,Potency,[10],inactive
same,Potency,[4],inactive
same,Potency,[5],inactive
same,Potency,[11],inactive
CCOC(=O)N1CCN(/[N+]([O-])=N/Oc2ccc([N+](=O)[O-])cc2[N+](=O)[O-])CC1,Potency,[1],4.78 µM (active)
same,Potency,[2],inactive
same,Potency,[3],inactive
same,Potency,[10],inactive
same,Potency,[5],14.2 µM (active)
same,Potency,[6],2.25 µM (active)
same,Potency,[12],4.68 µM (active)
same,Potency,[13],2.95 µM (active)
same,Potency,[14],1.86 µM (active)
same,Potency,[15],2.95 µM (active)
same,Potency,[16],2.09 µM (active)
same,Potency,[17],2.95 µM (active)
CC1CN(S(=O)(=O)c2cccc3cnccc23)CCN1 (stereo not drawn),activation,[1],-66.5%
same,Potency,[2],inactive
same,Potency,[3],inactive
same,Potency,[10],inactive
same,Potency,[4],inactive
same,Potency,[5],inactive
same,Potency,[6],inactive
same,Potency,[11],inactive
O=C(Nc1ccc2[nH]ncc2c1)C1CCC1,activation,[1],-2.43% and 6.33%
same,Potency,[2],inactive
same,Potency,[3],inactive
same,Potency,[7],inactive
same,Potency,[8],inactive
same,Potency,[9],inactive
Cc1cn[nH]c1,activation,[1],25.4% and 16.2% and -25.1%
same,Potency,[2],inactive
same,Potency,[3],inactive
same,Potency,[10],inactive
same,Potency,[5],inactive
same,Potency,[11],inactive
same,Potency,[15],inactive
CCN1C(=O)C=CC1=O,activation,[1],-15.7%
same,Potency,[2],inactive
same,Potency,[3],12.6 µM (active)
same,Potency,[10],inactive
same,Potency,[4],inactive
same,Potency,[5],inactive
same,Potency,[6],inactive
same,Potency,[11],inactive
CCc1ccc(/C=C2/SC(=S)NC2=O)cc1,activation,[1],-0.0291%
same,Potency,[2],inactive
same,Potency,[3],inactive
same,Potency,[4],inactive
same,Potency,[5],inactive
same,Potency,[8],inactive
same,Potency,[6],inactive
same,viability,[12],89.4%
same,Potency,[13],inactive
same,Potency,[14],inactive
same,Potency,[15],inactive
same,Potency,[16],inactive
same,Potency,[17],inactive
CCCCCCN(CCCCCC)C(=O)Cc1c(-c2ccc(F)cc2)[nH]c2ccccc12,activation,[1],-10.8%
same,Potency,[2],inactive
same,Potency,[3],10 µM (active)
same,Potency,[10],inactive
same,Potency,[4],inactive
same,Potency,[5],inactive
same,Potency,[6],inactive
same,Potency,[11],inactive
Cc1[nH]c(=O)c(C#N)cc1-c1ccncc1,activation,[1],7.4% and -9.21% and 7.59%
same,Potency,[2],inactive
same,Potency,[3],inactive
same,Potency,[10],inactive
same,Potency,[5],inactive
same,Potency,[6],inactive
same,viability,[12],118%
same,Potency,[13],inactive
same,Potency,[14],inactive
same,Potency,[18],inactive
same,Potency,[15],inactive
same,Potency,[16],inactive
same,Potency,[17],inactive
